Structures are written as SMILES. This is part of a sample that, as a whole, favours compounds with a hit. Of some 79,000 tested, about 15% had one in any assay. Values without a mark were called inactive. The source made the active and inactive calls. Cut-off read from the data, not from the text of the source: active = growth inhibition above about 70%; inactive = the rest.

The experiment is described as follows: NCI Yeast Anticancer Drug Screen. Data for the mlh1 rad18 strain (AID 175). The settings on record: S. cerevisiae mlh1 rad18 strain growth inhibition; at 50.0 µM; active compounds read high. In outline:
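Yeast w/ defined DNA-repair lesions; compound exposure; growth vs vehicle controls → % inhibition.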
As for `CCCCCCCCCCCCCCOC(=O)C(N)Cc1ccc(O)cc1` (stereo not given), the growth inhibition was 98.8% (active). In the case of `CN(C)c1ccc(C(O)(Cc2cccc(C#N)c2)c2ccc(N(C)C)cc2)cc1` it was 56.8%; in that of `O=C(NNC(=O)c1cccc(C(=O)NNC(=O)c2ccc(Cl)c(Cl)c2)n1)c1ccc(Cl)c(Cl)c1`, 51.4%; in that of `C=C1C(=O)O[C@H]2[C@H](OC(C)=O)[C@@H](C)CCC/C(C)=C/CC[C@@]3(C)O[C@@H]3C[C@@H]12`, 92.3% (active). In the case of `O=C(c1ccccc1)C1OC1c1ccccc1Cl` (stereo not given) it was -9%; in that of `[N-]=[N+]=Nc1ccc(SSCCC(=O)ON2C(=O)CCC2=O)cc1`, 98.5% (active).

For the molecule `Cc1cc(N(CCC#N)CCC#N)ccc1/C(N=Nc1cccc([N+](=O)[O-])c1)=N/NC(=O)c1cc(Cl)ccc1O`, the growth inhibition was 31.9%. In the case of `CC(C)/C(Cl)=N\OC(=O)Nc1ccc(S(N)(=O)=O)cc1` it was -38.8%.

Take `CCCCCCCCCCCCCC(=O)OCC(O)CO` (stereo not given): the growth inhibition was 8.55%. As for `O=C1C=CC(=O)N1C1CCCCC1`, the growth inhibition was 99.6% (active). Take `CCCCCCCCCCCC(=O)OCC1OC(n2cc(F)c(=O)[nH]c2=O)C(N)C(O)C1O` (stereo not given): the growth inhibition is 88.5% (active). As to `CN(C)c1ccc(C2C=C(c3ccccc3)Oc3ccccc32)cc1` (stereo not given), the growth inhibition was 96.8% (active). In the case of `CS(=O)(=O)OCCN(CCOS(C)(=O)=O)c1ccc(C=Nc2cccc(Cl)c2)cc1`, the growth inhibition was 96.7% (active). As to `O=C1C(=O)N(c2cc(Cl)ccc2Cl)C(=O)C(=O)C1c1nc2ccccc2o1`, the growth inhibition is 31.9%. Consider `CC1=NC(=Cc2ccc(Cl)cc2)C(=O)N1n1c(-c2ccccc2)nc2ccccc2c1=O`, for which the growth inhibition is 81.5% (active). In the case of `C/C(=N/Nc1ccc([N+](=O)[O-])cc1[N+](=O)[O-])C1=CCC(C(C)(C)C)CC1` (stereo not given) it was 11.8%. In the case of `Cc1ccc(C)c(N2C(=O)C(=O)C(c3nc4ccccc4o3)/C(=N\NC(=O)c3ccccc3O)C2=O)c1` (stereo not given) it was 71.9% (active); in that of `O=C(/C=C/C=C/c1ccccc1)c1ccco1`, 76% (active); in that of `O=C1CCC(=O)c2c1c(O)c1ccncc1c2O`, 99% (active). In the case of `CNC(=O)OC(C)CN1c2ccccc2Sc2ccc(Cl)cc21` (stereo not given) it was 88.2% (active). On to `c1coc(C2=Nc3cccc4cccc(c34)N2)c1`, for which the growth inhibition was 54.6%.

For the molecule `CCOC(=O)[C@]12CCC[C@@]1(O)NC(=O)c1cnccc12`, the growth inhibition was 97.3% (active). Then `Cc1cccc(C)c1N1C(=O)C2Nc3ccccc3SC2C1=O` (stereo not given), with 98.5% (active); and `CCc1cccc(C(C)(C)C)c1NC(=S)N/C=C(\c1ccccc1)S(=O)Cc1ccccc1` (stereo not given), with 69.8%. Then `CC(=O)Nc1ccc(-c2cnc3ccccc3c2)cc1`, with 9.15%; and `OCC(CO)C1c2cccc3ccc4cccc1c4c23`, with 81.4% (active). Turning to `O=C1CC(=S)NC(=S)N1`, the growth inhibition was 40.2%. Take `Cc1c2ccnc(C(N)=O)c2c(C)c2c1[nH]c1ccccc12`: the growth inhibition is 73.9% (active). For `CCC(=O)Sc1ccccc1C(=O)Nc1ccc(Cl)cc1`, the growth inhibition was 85.2% (active). For `O=C(O)c1c(Cl)c(Cl)c(Cl)c(Cl)c1-c1c2cc(I)c(=O)c(I)c-2oc2c(I)c(O)c(I)cc12`, the growth inhibition was 91.2% (active). On to `C=C/C=C/CC=C`, for which the growth inhibition was 59.9%. Then `Cc1ccccc1N1CCN(c2c3c(nc4ccccc24)CCCCC3)CC1`, with 96.5% (active); and `N/N=C(\N)c1ccc2ccc3cccnc3c2n1`, with 52.8%. With `CCCCCC(CCCCC)C(=O)O`, the growth inhibition was 79.5% (active).

As for `O=Cc1cc(S(=O)(=O)c2ccc(O)c(C=O)c2)ccc1O`, the growth inhibition is 98.6% (active). In the case of `Cc1ccc(C)c(N2C(=O)C(=O)C(c3nc4ccccc4o3)C(=O)C2=O)c1` it was 98.8% (active); in that of `COC(=O)c1cc(C)c2sc3ccccc3c2c1C`, 61.5%. Then `O=C1NC(=O)N(c2ccc(Cl)c(Cl)c2)C1=O`, with 27.9%; and `Clc1ccc2oc(N3CCCCC3)nc2c1`, with 98.7% (active).

As for `Cc1ccc(N=NC(C(=O)c2ccccc2)C(=O)c2ccccc2)cc1`, the growth inhibition was 92.5% (active).

Source of the values: PubChem BioAssay (NCI).
